Assay results published in the supplement of paper PMC3334620.
The full ranking holds about 33,000 sequences; the median of “E-score (-0.5 to 0.5)” is about -0.043, and the highest 2% start at about 0.37. This excerpt belongs to a sample that is enriched for the highest values.

Target: T1, Upc2 (UniProt Q12151)
T1 sequence: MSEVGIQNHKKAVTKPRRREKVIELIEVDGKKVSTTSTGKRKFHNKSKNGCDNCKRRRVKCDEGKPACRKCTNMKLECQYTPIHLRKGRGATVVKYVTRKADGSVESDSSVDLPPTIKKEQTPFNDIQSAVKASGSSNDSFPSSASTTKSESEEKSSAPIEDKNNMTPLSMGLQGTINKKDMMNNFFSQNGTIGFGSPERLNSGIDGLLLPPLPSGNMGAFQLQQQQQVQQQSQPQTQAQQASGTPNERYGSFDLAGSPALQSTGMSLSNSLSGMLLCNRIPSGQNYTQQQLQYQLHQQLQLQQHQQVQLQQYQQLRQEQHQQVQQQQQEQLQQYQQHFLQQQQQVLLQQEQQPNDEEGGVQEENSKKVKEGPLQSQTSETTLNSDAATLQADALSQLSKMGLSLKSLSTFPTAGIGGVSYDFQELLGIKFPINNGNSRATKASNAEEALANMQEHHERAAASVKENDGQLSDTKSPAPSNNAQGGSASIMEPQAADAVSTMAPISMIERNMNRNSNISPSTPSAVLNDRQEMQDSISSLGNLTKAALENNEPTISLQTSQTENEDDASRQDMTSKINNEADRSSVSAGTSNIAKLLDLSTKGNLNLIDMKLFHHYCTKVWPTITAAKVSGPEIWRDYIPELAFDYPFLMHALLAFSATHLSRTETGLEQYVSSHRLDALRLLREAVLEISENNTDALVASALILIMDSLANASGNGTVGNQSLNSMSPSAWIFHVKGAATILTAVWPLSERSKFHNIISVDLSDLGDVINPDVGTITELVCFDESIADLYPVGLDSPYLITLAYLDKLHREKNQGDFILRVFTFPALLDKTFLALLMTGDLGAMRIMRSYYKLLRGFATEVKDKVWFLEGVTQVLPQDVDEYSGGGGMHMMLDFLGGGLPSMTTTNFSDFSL
Assay: PBM E-score (8-mer binding enrichment) (E-score (-0.5 to 0.5)); higher = stronger / more preferred TF binding
Conditions: protein concentration: 200 nM; construct: GST-full length
Description: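 Universal 'all 10-mer' protein binding microarrays (Agilent AMADID 015681) probed with GST-tagged S. cerevisiae TFs (full-length or DBD) made by in vitro transcription/translation (PURExpress), about 100-200 nM. Bound TF was detected with fluorescent anti-GST. Each ungapped 8-mer (which stands for itself and its reverse complement) is scored by the PBM enrichment score (E-score), a modified Wilcoxon-Mann-Whitney statistic from -0.5 to +0.5, computed with the Universal PBM Analysis Suite. Scale: above 0.35 generally sequence-specific binding.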

Sequence | PBM E-score
CACGAATC | 0.0313
TAGCTAAA | 0.119
ATCTAATC | -0.0686
AGTCTTTC | -0.0324
CGTAAACC | 0.364
CATCACTA | -0.183
CCGGAACC | -0.113
ATGGAGCA | -0.0645
CGTACGTA | 0.364
CGTATGTC | 0.353
GGCAGTTA | -0.21
ATACGACC | 0.474
GTCTGGAA | -0.122
ATTATACC | 0.144
GCCGTAAA | 0.385
CACAGGGA | -0.233
CGCCAGCA | -0.169
CACGTAGC | -0.0699
CATACGAA | 0.466
ATCTAAGA | -0.179
GACGAAGC | 0.00181
GCACTGGA | -0.0891
ACTTACTG | -0.00843
CCGAGGTC | 0.0232
AAGCTCAC | -0.0662

Sequence | PBM E-score
GAAACGCC | 0.0519
CTACAAGA | -0.194
AAGGTACT | 0.00877
CTATGGAG | -0.173
CACGAACC | 0.101
AATTGAGC | -0.0691
CCTTGGAC | -0.0581
CAGTAGTC | 0.0468
AACGAAAA | 0.368
ATTATACG | 0.482
CATACAAG | -0.192
TTCGAGAA | 0.109
CACTGACG | -0.152
ACGAGGCA | 0.408
CTCGAACA | -0.00626
ATCGATCA | 0.0619
ACATACGT | 0.239
ACGGTACG | 0.408
ATCGTCCG | -0.101
ACCATTAC | 0.17
ACAAAGGA | -0.0862
AAACGGCT | 0.296
ACACGAGC | 0.273
TATACGCA | 0.449
GGTAAACA | 0.111

Sequence | PBM E-score
GCCGAGAA | 0.068
AGTACGTG | 0.0272
CGGCTGCC | -0.0671
GAGGTCGC | -0.042
GGAAACAA | -0.0508
CTGTCGTC | 0.00126
GAGTAACC | 0.101
CACGACGG | 0.129
GCACGACC | -0.2
CACGAGCC | 0.0758
GATGGGAA | -0.0309
ATCGTTCG | 0.384
ACGAGAGC | 0.375
GCACGAGA | 0.0181
GCTTCGGA | 0.102
CATTCGCA | 0.0275
ACCGTAAA | 0.368
AGCGACAT | 0.177
AACGTCGT | 0.38
AGCAAGGA | -0.0783
AGGAACCC | 0.0161
GTATAGAA | 0.345
CGGTACGC | 0.324
AGTCGTAA | 0.379
CCGAAACG | 0.346

Sequence | PBM E-score
ATTCGTTA | 0.346
GCATCGGA | -0.0207
CTCAACAC | -0.0233
ACCCTGGA | -0.0506
GTATAAGA | 0.395
GGTTATAC | 0.383
TTCAGCAA | -0.0506
CCGGAGCA | -0.0221
CACGTAAG | 0.105
CATAAACA | -0.00956
AACGAGTC | 0.414
GACTGATC | -0.118
AGACGACG | 0.237
CCACGATC | 0.125
ATATAAGA | 0.22
CAACCTCG | 0.196
GTGCGTTA | 0.0729
CGCTTACG | 0.372
CGTTTAAG | 0.468
CTATACGC | 0.458
TGACGACA | 0.0658
TTCCGGAA | -0.206
GGCAATCA | -0.196
ATGAGTGG | -0.126
ACTGTAGG | -0.117

Sequence | PBM E-score
AACCCTCT | -0.202
ATTTACGC | 0.154
CACGATGA | 0.169
ACGAGCCA | 0.408
ATAGTATG | 0.0124
GGTCTGTA | 0.0803
AACGAGGT | 0.448
AAAAGACA | 0.0436
ATCAGTGC | -0.0682
ATGTCTTG | -0.0852
AGTGTACG | 0.417
CTTCATCC | -0.177
CGAGATGA | 0.233
ACCGAAGT | 0.147
CCTCGTGA | 0.168
GCACGAAA | 0.127
ACGAGACT | 0.337
GAGTCGTA | 0.43
AGTACGAG | 0.428
CGTACCCA | 0.376
CGCCTGTA | -0.0476
ACTTCGTA | 0.429
ATTCAAAA | 0.0167
CAACGACA | 0.313
CCTCAGTA | -0.0614

Sequence | PBM E-score
GTTCTCTA | 0.102
AGCATTAT | -0.183
ACAATCCA | -0.0823
AAGGTGGA | -0.0852
CCTCTCAG | -0.352
GGTACTAC | 0.0298
ATAAAAAG | 0.0686
TAAGTAAA | -0.00508
CCTTAACA | -0.0468
CGTTCCGC | 0.385
CGTTAACA | 0.274
ACTGAGAT | -0.184
CGTTAAAG | 0.4
CTAACGAG | 0.343
CACAAACA | -0.0461
CTCTCCTA | 0.0887
ACCTCGTA | 0.462
CTGCTCTA | -0.0369
GTGCTCGA | 0.0349
AGTTGATA | -0.0653
GCTTCGTA | 0.449
CCACGAGC | -0.0694
CGCGTACA | 0.35
TACGACTA | 0.437
AAATACGC | 0.212

Sequence | PBM E-score
ACGCTTAA | 0.135
CAGTCGTC | -0.106
GTTTACGA | 0.471
ATTAAACG | 0.461
CGTACGTC | 0.338
AACGACCC | 0.365
GGCTGATA | -0.0951
CCTACAGC | -0.334
GGCGTATA | 0.434
CCTAGATA | -0.0107
GCTCGTAC | 0.477
CGACCGTC | -0.0557
AACGACGT | 0.408
ACCGATCC | -0.0521
TCGTACGA | 0.471
GTACGGCA | 0.364
ATACGGTG | 0.408
CGTTCCGA | 0.361
ACGAGTAT | 0.376
GACGACAC | -0.079
CCTCTATC | -0.122
ACCGTCGA | -0.191
GACTCGCA | -0.0142
AGTTAAGC | 0.00193
ATTTTACC | 0.00835
